About 79,000 compounds went through this panel and 15% of them were active in at least one assay; those are over-represented in the sample as a whole. Activity calls are given as the source filed them. Cut-off read from the data, not from the text of the source: active = growth inhibition above about 70%; inactive = the rest.
Experiments:
[1] = NCI Yeast Anticancer Drug Screen. Data for the rad50 strain (AID 155);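 note: 0% = growth of vehicle-only cultures of the same strain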; details: S. cerevisiae rad50 strain growth inhibition; at 50.0 µM; active compounds read high
Method in brief: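 Inhibition values express reduced yeast growth in compound-treated cultures relative to vehicle-treated controls.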

[2] = NCI Yeast Anticancer Drug Screen. Data for the mec2-1 strain (AID 157); details: S. cerevisiae mec2-1 strain, at 50.0 µM, active compounds read high
Method in brief: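 Compounds were applied to mec2-1 yeast cells. Their growth was then compared with that of vehicle-treated cultures to give growth inhibition.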

[3] = NCI Yeast Anticancer Drug Screen. Data for the sgs1 mgt1 strain (AID 161);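 note: 0% = growth of cultures given vehicle only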; details: S. cerevisiae sgs1 mgt1 strain, at 50.0 µM, active compounds read high
Method in brief: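 Percent growth inhibition was derived by comparing compound-exposed mutant yeast with vehicle-exposed cultures. The strain carries alterations in DNA damage repair.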

[4] = NCI Yeast Anticancer Drug Screen. Data for the cln2 rad14 strain (AID 165);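 note: 0% = growth equal to vehicle treated cultures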; details: S. cerevisiae cln2 rad14 strain, at 50.0 µM, active compounds read high
Method in brief: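 Strain: cln2 rad14 yeast, altered in cell cycle control and DNA damage repair. Read-out: growth inhibition vs vehicle.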

[5] = NCI Yeast Anticancer Drug Screen. Data for the bub3 strain (AID 167); details: S. cerevisiae bub3 mutant strain, at 50.0 µM, active compounds read high
Method in brief: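 Steps: expose the mutant yeast strain to compound; grow alongside vehicle-treated cultures; measure growth; express inhibition against the vehicle cultures.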

[6] = NCI Yeast Anticancer Drug Screen. Data for the mlh1 rad18 strain (AID 175); details: S. cerevisiae mlh1 rad18 strain growth inhibition; at 50.0 µM; active compounds read high
Method in brief: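 A repair-deficient yeast strain is exposed to test compound, and growth is scored relative to vehicle-treated controls.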

Measured: growth inhibition

O=C(CCc1ccc(O)c(O)c1)c1ccc(O)c(O)c1O
inactive: [1] 2.05% | [2] -19.9% | [3] 9.1% | [4] 2.6% | [5] -17.1% | [6] -33.9%

O=C=NC(c1ccccc1)(c1ccccc1)c1ccccc1
inactive: [1] -4.25% | [2] -18.1% | [3] 1.65% | [4] 11.5% | [5] -5.5% | [6] 13.2%

Cc1ccc(NC(=O)/C(=N\NC(N)=O)c2c(O)c3ccccc3[nH]c2=O)cc1
inactive: [1] 1.45% | [2] 4.6% | [3] -10.5% | [4] 7.85% | [5] -3.05% | [6] -33%

CC1(C)Oc2ccc3c(=O)cc(-c4ccc(F)cc4)oc3c2C1C(=O)O (configuration not stated)
inactive: [1] -2.3% | [2] -16.6% | [3] -12.2% | [4] -9.1% | [5] 8.1% | [6] -28.8%

COc1ccc(-c2nc3ccccc3c(=S)n2OC(C)=O)cc1
inactive: [1] 68.5% | [4] 27.2%
active: [2] 77.2% | [3] 82.1% | [5] 90.2% | [6] 78.2%

C=CC1=C(C)C2=NC1=CC1=NC(=C(CC)/C1=C\O)C=C1N=C3C(=C1C)C(=O)[C@H](C(=O)OC)C3=C1NC(=C2)[C@@H](C)[C@@H]1CCC(=O)O
inactive: [1] -19.7% | [2] 0.7% | [3] 4.1% | [4] 9.15% | [5] -4.35% | [6] -15.9%

O=C(O)COc1cc(-c2ccccc2F)nc2cc3c(cc12)OCO3
inactive: [1] 34.1% | [2] 22.5% | [3] 15.9% | [4] 7.9% | [5] -3.15% | [6] -18.1%

CNC(=O)c1cccnc1
inactive: [1] -5.35% | [2] -26% | [3] -20.6% | [4] 6.7% | [5] -12.2% | [6] -8.35%

COC(=O)C1CCC(=O)N1CN(C(C)=O)c1cccc(O)c1 (configuration not stated)
inactive: [1] 5.8% | [2] 3.3% | [3] 0.2% | [4] 9.75% | [5] -15.7% | [6] -52.3%

C=C1C(=O)O[C@H]2C[C@@]3(C)[C@H](O)CCC(=C)[C@@H]3[C@@H](OC(C)=O)[C@H]12
inactive: [1] 2.95% | [2] 25.4% | [3] 0.05% | [4] -6.7% | [5] -26.8% | [6] -29.4%

N#Cc1n[nH]n(-c2ccccc2)c1=O
inactive: [1] -26.3% | [2] -10.8% | [3] 17.3% | [4] -11.7% | [5] -21% | [6] -13.7%

COc1ccc2c(=O)c(-c3cc4c(cc3OC)OCO4)coc2c1
inactive: [1] -26.5% | [2] -30.9% | [3] -11.3% | [4] -3.1% | [5] -33.5% | [6] -56.4%

CC(=N/N=C/c1ccccn1)/C(C)=N/N=C(C)/C(C)=N/N=C(C)/C(C)=N/N=C(C)/C(C)=N\N=C\c1ccccn1
inactive: [1] 24.1% | [2] 21.9% | [3] 4.05% | [4] 16.7% | [5] 8.15% | [6] -21.6%

O=C1c2ccccc2-c2c1c1ccccc1c(=O)n2CCO
active: [1] 76.8%
inactive: [2] 43.7% | [3] 60.4% | [4] 60.6% | [5] 51.9% | [6] 62.8%

O=C(NC1=NC2C=CC([N+](=O)[O-])=CC2S1)C(=O)Nn1c(=S)[nH]c2ccccc2c1=O (configuration not stated)
inactive: [1] 6.8% | [2] -14.9% | [3] 20.2% | [4] 10.8% | [5] 20.7% | [6] 24.1%

C=C1C(=O)O[C@@H]2C[C@@]3(C)CC(=O)C=C(C)[C@@H]3C[C@H]12
inactive: [1] 12.6% | [2] -7.15% | [3] -7.2% | [4] 24.7% | [5] 15.8% | [6] -16.4%

COc1ccc2cc1Oc1ccc(cc1)C[C@@H]1c3cc(c(OC)cc3CCN1C)Oc1c(OC)c(OC)cc3c1[C@H](C2)N(C)CC3
inactive: [1] 22.1% | [2] -19.9% | [3] 6.25% | [4] 5.1% | [5] 9.4% | [6] -49.9%
